Dicer processing = inhibitors of Dicer pre-microRNA processing, primary screen, biochemical, cat-ELCCA, chemiluminescence. z-score at 25 µM. AID 1347074, 2019. cat-ELCCA pre-miR-21 Dicer processing; active compounds read high. Endoribonuclease Dicer (Homo sapiens), Q9UPY3. actives 6% (n = 47,000); in the data active means z-score above about 3, passing the limit was not always enough;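 further: plate controls were vehicle for no effect and no enzyme for full effect; higher signal means more uncleaved substrate so more Dicer inhibition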
Starred values were filed as active, the others as inactive; ! = not confirmed by another sample. This excerpt belongs to a sample that is enriched for hits.

For COC(=O)c1cn(CCOc2ccccc2)c2ccccc12 the results were Dicer processing 3.1*.
For CCOCCOC(=O)C1=C(C)NC2=C(C(=O)CC(c3ccccc3)C2)C1c1ccc(F)cc1 (centres undefined) the results were Dicer processing 1.6.
Screening COC(=O)c1scc(Br)c1OS(=O)(=O)c1ccc(F)cc1 returned Dicer processing -0.52.
CNCCCN1c2ccccc2CCc2ccccc21 was read as Dicer processing 5.6*!.
Screening O=C(CC(C(=O)O)C1CCCO1)NC1CCCCC1 (centres undefined) returned Dicer processing -0.13.
c1ccc(-c2ccc(-c3cnc(-c4ccncc4)s3)cc2)cc1 was read as Dicer processing 3.1*.
Screening Cc1ccc(C2c3c(oc4ccccc4c3=O)C(=O)N2c2ccc(C)cn2)cc1 (centres undefined) returned Dicer processing 4.2*.
`COc1ccc(OS(=O)(=O)c2sc(Br)cc2Br)cc1` gave Dicer processing 0.87.
Screening CSc1ncccc1C(=O)NC1(O)C(=O)c2ccccc2C1=O returned Dicer processing -5.3.
For Cc1cc(C)c2cc(C(=O)NCc3ccccc3)[nH]c2c1 the results were Dicer processing -5.2.
Screening Cc1ccc(C(=O)CSc2n[nH]c(C(F)(F)F)n2)cc1 returned Dicer processing 0.21.
Screening CCOC(=O)/C(N=Nc1ccccc1C)=C(\C)O returned Dicer processing -0.12.
`Cc1onc(-c2ccccc2Cl)c1NC(=O)Nc1c(F)cccc1F` gave Dicer processing 0.26.
`CCOc1cc(C2C3=C(Nc4c2c(=O)n(C)c(=O)n4C)c2ccccc2C3=O)ccc1O` (centres undefined) gave Dicer processing -1.
Screening Cn1ccnc1SCC(=O)N1CCCC1 returned Dicer processing 4.5*.
CCN(CC)CCCNc1ncnc2scc(-c3ccc(F)cc3)c12 was read as Dicer processing 0.76.
CCOC(=O)C(NCCOC)(NC(=O)c1ccccc1Cl)C(F)(F)F (centres undefined) was read as Dicer processing 4.6*.
`O=C(Nc1cccc2nsnc12)c1cccs1` gave Dicer processing -0.16.
For Cn1c(=O)c2c(nc(NCc3ccccc3)n2Cc2ccccc2F)n(C)c1=O the results were Dicer processing 0.43.
Screening CCOC(=O)Cc1c(SC)c2ccccc2n1C returned Dicer processing 2.1.
`CC(=O)Nc1ccc(S(=O)(=O)N(c2ccc(F)cc2F)S(=O)(=O)c2ccc(NC(C)=O)cc2)cc1` gave Dicer processing 0.31.
`O=C(O)c1cccc(CSc2ncn[nH]2)c1` gave Dicer processing -0.36.
For COc1cc2c(cc1OC)C1=C(C#N)CN(CCc3ccccc3)CN1CC2 the results were Dicer processing 1.1.
COc1ccc(-n2nc3ccc(N)cc3n2)cc1 was read as Dicer processing -4.1.
`CCCS(=O)(=O)/C(C#N)=N/Nc1cc(C(F)(F)F)cc(C(F)(F)F)c1` gave Dicer processing 0.01.
O=C(OCCS(=O)(=O)c1ncccc1Cl)c1cccc(Cl)c1 was read as Dicer processing -0.34.
Screening COc1ccc(NC(=O)CSCC(=O)O)cc1OC returned Dicer processing -1.7.
For CCCN1C(=O)C2(/C(=C(/O)c3ccccc3)C(=O)C(=O)N2CCCOC)c2ccccc21 (centres undefined) the results were Dicer processing 5*.
O=C(O)c1cc(Cl)ccc1I was read as Dicer processing -1.5.
For COc1ccc(C2C3=C(CCCC3=O)N=C3c4ccccc4C(=O)C32)cc1OC (centres undefined) the results were Dicer processing -0.25.
Screening O=C1Sc2ccc(S(=O)(=O)Nc3ccc(Br)cc3)c3cccc1c23 returned Dicer processing 3.3*.
`COc1ccc(CCNC(=S)NC(=O)c2ccccc2)cc1OC` gave Dicer processing 0.83.
For Cc1oc2c(CN3CCCC3)c(O)ccc2c(=O)c1-c1nc2ccccc2s1 the results were Dicer processing -0.37.
For CCOc1cc(Br)c(C2C(C(=O)OC)=C(C)NC3=C2C(=O)c2ccccc23)cc1OCC (centres undefined) the results were Dicer processing 2.7.
O=[N+]([O-])c1cc(/C=N/Nc2ccccn2)cs1 was read as Dicer processing -3.7.
Screening CC(C)CCSc1nnc(N)s1 returned Dicer processing 0.97.
NS(=O)(=O)c1cc2c(cc1C(F)(F)F)NCNS2(=O)=O was read as Dicer processing -0.53.
Screening Oc1ccccc1Nc1nc(-c2cccnc2)nc2ccccc12 returned Dicer processing 11*.
`Cc1c(Cl)cccc1NC(=S)NNC(=O)CC#N` gave Dicer processing 0.63.
`Cc1cc(=O)[nH]c(NCc2ccccc2)n1` gave Dicer processing -0.6.
`Cc1ccc(C(=O)CC(=O)c2ccc(Cl)cc2)c(O)c1` gave Dicer processing 4.4*.
For Cc1ccc(C)n1-c1sccc1C(=O)O the results were Dicer processing 2.6.
For CCc1ccc(C2C3=C(Nc4c2c(=O)[nH]c(=O)n4CCCOC)c2ccccc2C3=O)cc1 (centres undefined) the results were Dicer processing 0.52.
Screening FC(F)(F)C1(C(F)(F)F)N=C(c2cccnc2)OC(N2CCOCC2)=N1 returned Dicer processing -0.46.
For O=C(CC1(O)C(=O)N(CCc2ccccc2)c2ccc(Br)cc21)c1ccccn1 (centres undefined) the results were Dicer processing 1.1.
`O=C(c1cnc2cc(-c3ccccc3)nn2c1)c1cc(Br)ccc1O` gave Dicer processing 3.3*.
For CC(C)(C)C(=O)N1CCCN(c2ccc([N+](=O)[O-])cn2)CC1 the results were Dicer processing -0.84.
Screening CS/C(=C(/C#N)S(=O)(=O)C(C)C)N1CCCCC1 returned Dicer processing 4.2*.
c1ccc2c(c1)ncn2CCOCCOCCn1cnc2ccccc21 was read as Dicer processing 1.9.
For CC1CC(=O)C2=C(C1)Nc1ncnn1C2c1ccccc1 (centres undefined) the results were Dicer processing 4.6*.
COc1ccc(/C=C2/N=C(c3ccccc3)NN(Cc3ccccc3)C2=O)cc1 was read as Dicer processing -0.3.
S=C(NCCc1ccccc1)N/N=C/c1ccccc1Cl was read as Dicer processing 1.6.
`CCOC(=O)c1sc2sc(C(=O)OCC)c(-c3ccco3)c2c1N` gave Dicer processing -2.1.
Screening O/N=C/c1c(-c2ccc(Cl)cc2)[nH]c2ccccc12 returned Dicer processing 5*.
Screening Cc1cc(C)c(NC(=O)CSc2cc(C(F)(F)F)cc(C(F)(F)F)c2)c(C)c1 returned Dicer processing -0.29.
`O=C(c1cnn2c(C(F)(F)F)cc(-c3ccc(Br)cc3)nc12)N1CCCC1` gave Dicer processing -0.43.
Screening O=C(Nc1ccc(OC(=O)N2CCOCC2)cc1)N1CCOCC1 returned Dicer processing -0.43.
Screening CCN(CC)C(=O)Cn1cc(C(=O)c2ccco2)c2ccccc21 returned Dicer processing -0.38.
Screening CC(C)C[C@H](NC(=O)[C@@H]1CCCN1C(=O)OCc1ccccc1)C(=O)O returned Dicer processing 0.2.
Screening CC(C)Oc1cccc(OCC(F)(F)F)c1C#N returned Dicer processing -0.44.
Screening CC1=CCC2C(=O)N(c3ncccn3)C(=O)C2C1 (centres undefined) returned Dicer processing 3.7*.
For CCn1cc(C(=O)O)c(=O)c2cc(F)c(N3CCN(C)CC3)cc21 the results were Dicer processing 3.
CC(=O)Nc1nc(N)nc(N2CCCCC2)n1 was read as Dicer processing -0.48.
For NC(=O)CN1C(C(=O)c2ccccc2)=C(NCc2ccccc2)c2ccccc2S1(=O)=O the results were Dicer processing 0.71.

Bioassay records (PubChem)
